In all, about 5,300 compounds were measured (“PER2::LUC luminescence relative to vehicle control”: median about 0.96, highest 2% from about 1.3 on). The sample as a whole holds a higher share of the highest values than the screen did.
Test system: mPer2Luc MEF
Test: PER2::LUC luminescence relative to vehicle control (fold of vehicle); higher = higher PER2::LUC reporter signal
Details: 10 µM
Summary of the method: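 The value is PER2::LUC luminescence expressed as fold of vehicle control. Mouse embryonic fibroblasts carrying the mPer2Luc reporter were seeded at ~3000 cells per well in 384-well plates and grown in DMEM with 10% FBS at 37 °C and 5% CO2. Compounds from commercial libraries were added at 10 μM 48 h after seeding, and luminescence was read with the ONE-Glo luciferase assay system 24 h and 30 h after treatment, followed by an alamarBlue viability assay.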

Compound | PER2::LUC luminescence (time after treatment 24 h) | PER2::LUC luminescence (time after treatment 30 h)
CN(C)[C@@H]1c2onc(OCc3ccccc3)c2C(=O)[C@@]2(O[Si](C)(C)C(C)(C)C)C(=O)C=CC[C@@H]12 | 0.723 | 0.75
C=C1/C(=C\C=C2/CCC[C@]3(C)[C@@H]([C@H](C)CC[C@@H](O)C(C)(C)O)CC[C@@H]23)C[C@@H](O)C[C@@H]1O | 0.999 | 0.835
CCCCN(CCCC)C(=O)CN1C[C@H](c2ccc3c(c2)OCO3)[C@@H](C(=O)O)[C@@H]1c1ccc(OC)cc1 | 2.23 | 2.08
CCC(C(=S)O[C@]12CCC[C@H](CC1)N2C)c1ccccc1 (some centres undefined) | 0.715 | 0.77
CC(C(=O)O)c1ccc(-c2ccccc2)c(F)c1 (centres undefined) | 1.15 | 1.06
COc1ccc(/C=C/c2ccccc2F)cc1 | 1.2 | 1.26
COc1cc(NC(=O)c2ccc(-c3ccc(Cl)cc3)o2)cc(OC)c1 | 0.947 | 1.04
C=CC[C@@H]1[C@H](O)CC[C@@]2(C)[C@H]1CC[C@@H]1[C@@H]2CC[C@]2(C)[C@@H]([C@H](C)CCCC(C)C)CC[C@@H]12 | 0.994 | 0.987
CCOC(=O)CCCCCCCCCCCN(C)C(=O)CO[C@H](C)[C@@H](C)OCC(=O)N(C)CCCCCCCCCCCC(=O)OCC | 1.2 | 1.08
CCCCOc1ccc(CC(=O)NO)cc1 | 1.01 | 1.01
O=C(/C=C/c1ccccc1)c1ccc(O)cc1 | 1.33 | 1.48
O=C(Nc1ccccc1)Nc1ccccc1 | 1.57 | 1.44
CCOCCOc1ccccc1C(N)=O | 0.861 | 1.09
CCCCCCCCCCC1=C(C)C(=O)C(OC)=C(OC)C1=O | 1.02 | 0.992
CCOC(=O)COc1ccc2c(=O)cc(-c3ccccc3)oc2c1 | 1.06 | 1.08
CCCCNc1ccc(C(=O)OCCOCCOCCOCCOCCOCCOCCOCCOCCOC)cc1 | 1.07 | 0.94
CSc1ccc(OCc2ncc([N+](=O)[O-])n2C)cc1 | 1.41 | 1.31
CC(C)C[C@H](N)C(=O)N[C@H](C(=O)N[C@H](C(=O)N[C@@H](Cc1ccc(O)cc1)C(=O)N1CCC[C@H]1C(=O)N[C@@H](Cc1c[nH]c2ccccc12)C(=O)N[C@H](C(=O)N[C@@H](CCC(N)=O)C(=O)N[C@@H](CCCN=C(N)N)C(=O)O)[C@@H](C)O)C(C)C)C(C)C | 0.942 | 0.916
COc1ccccc1-c1nc(-c2ccccn2)no1 | 0.948 | 0.943
O=c1c(-c2ccc(O)cc2)coc2cc(O[C@@H]3O[C@H](CO)[C@@H](O)[C@H](O)[C@H]3O)ccc12 | 1.25 | 1.39
O=C(/C=C/C=C/c1ccc2c(c1)OCO2)N1CCCCC1 | 1.5 | 1.42
COc1ccc(-c2coc3cc(O)cc(O)c3c2=O)cc1 | 1.83 | 1.97

— the supplement of paper PMC9334596
